# Measured values: the supplement of paper PMC3334620
# Over roughly 33,000 sequences, “E-score (-0.5 to 0.5)” has its median near -0.056; the highest 2% begin near 0.38. This is one part of a sample in which the highest values are shown more often than they occur.
# Target: Stb4 (UniProt P50104)
# Assay: PBM E-score (8-mer binding enrichment) (E-score (-0.5 to 0.5)); higher = stronger / more preferred TF binding
# Conditions: protein concentration: 200 nM; construct: GST-DNA-binding domain
# Procedure, shortened: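 E-scores (a modified Wilcoxon-Mann-Whitney statistic) were assigned by the Universal PBM Analysis Suite to every ungapped eight-base word pooled with its reverse complement. The input came from universal all-10-mer Agilent arrays made double-stranded by primer extension and probed with GST-tagged yeast transcription factors at about 100-200 nM. Fluorescent anti-GST detected bound protein, and masliner normalised the scans.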
# UniProt P50104, sequence (P50104 whole entry): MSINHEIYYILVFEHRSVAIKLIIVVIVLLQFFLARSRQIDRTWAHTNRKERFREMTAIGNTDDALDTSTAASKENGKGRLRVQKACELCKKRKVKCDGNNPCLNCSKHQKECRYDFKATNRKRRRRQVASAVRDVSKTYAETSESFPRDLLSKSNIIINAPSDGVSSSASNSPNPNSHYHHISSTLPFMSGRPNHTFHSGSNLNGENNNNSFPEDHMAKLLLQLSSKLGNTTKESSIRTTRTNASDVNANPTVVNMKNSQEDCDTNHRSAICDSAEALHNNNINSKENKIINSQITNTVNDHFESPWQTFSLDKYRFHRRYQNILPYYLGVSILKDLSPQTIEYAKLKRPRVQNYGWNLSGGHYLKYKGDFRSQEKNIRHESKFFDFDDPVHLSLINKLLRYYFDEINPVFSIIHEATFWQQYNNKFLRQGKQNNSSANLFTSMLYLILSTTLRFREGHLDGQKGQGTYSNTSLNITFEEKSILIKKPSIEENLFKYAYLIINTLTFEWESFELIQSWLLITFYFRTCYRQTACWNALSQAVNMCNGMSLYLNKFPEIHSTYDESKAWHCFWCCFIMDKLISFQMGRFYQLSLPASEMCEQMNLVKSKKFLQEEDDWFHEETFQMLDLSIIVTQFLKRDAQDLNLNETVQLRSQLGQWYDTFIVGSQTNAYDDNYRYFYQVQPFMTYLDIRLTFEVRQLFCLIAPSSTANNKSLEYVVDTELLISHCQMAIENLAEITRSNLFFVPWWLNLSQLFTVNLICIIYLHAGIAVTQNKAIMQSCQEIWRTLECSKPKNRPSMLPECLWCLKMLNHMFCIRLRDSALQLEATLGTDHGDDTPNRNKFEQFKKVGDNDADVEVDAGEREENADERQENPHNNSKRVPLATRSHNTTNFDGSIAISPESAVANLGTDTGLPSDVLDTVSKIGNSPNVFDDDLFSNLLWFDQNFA
row,Sequence,PBM E-score
1,TCAGAGGA,-0.183
2,GAATCCAC,-0.134
3,GTAGCCAA,-0.025
4,CACCGGAC,0.215
5,ATAGGATA,-0.00309
6,AATACTGG,-0.159
7,AGATTCCC,0.127
8,GCTCAGAC,-0.19
9,AGCTCGCG,-5e-05
10,TCGGGTAA,0.464
11,GACGAGCC,-0.0685
12,AAAGCGTC,-0.194
13,AGACACTA,0.00615
14,ATCCCGAA,0.432
15,AACGGATC,0.306
16,CAATCCGA,0.403
17,CTTCCGGC,0.392
18,GCGGGTAA,0.325
19,ATTTGGGG,-0.0633
20,CCTCCGAC,0.209
21,GCTCAACC,-0.206
22,AGAGGTTC,0.0565
23,AGGATAAG,-0.0142
24,CGGATACG,0.409
25,GATCCCGC,0.225

row,Sequence,PBM E-score
1,GGCGTTCA,-0.0303
2,ATTAGCCA,-0.26
3,AACTCCGT,0.206
4,CACAGATG,-0.0862
5,ACCATACC,0.044
6,ACGAGGCC,-0.0545
7,AAAGGAGT,0.0609
8,CCGCCAAG,-0.059
9,TATTCCAA,-0.113
10,GATGCCGA,0.411
11,ATCGGGCA,0.125
12,CCCCGACA,0.16
13,CGCGGATC,0.263
14,CCTCGCGC,-0.0639
15,CAATCGGA,0.374
16,ACGAGCAA,-0.0941
17,GGTTCCGA,0.468
18,ATCTCGAA,-0.0183
19,CGGGTAAG,0.336
20,TCAGCCGA,0.385
21,GGCTCGGA,0.466
22,GCATATGC,-0.173
23,CCTTCGGA,0.474
24,ACGGAAAA,0.325
25,GGATCACA,0.228

row,Sequence,PBM E-score
1,CTCCATTA,-0.148
2,CGGAAATA,0.429
3,TCCAGTCA,-0.0411
4,CGCGGAAA,0.316
5,CTAGCCAC,-0.287
6,GGAATCAC,0.244
7,GAGCATCA,-0.181
8,CATCCCGC,0.122
9,GGACCCTA,-0.144
10,CCGCTATA,0.0382
11,ACCTTCGT,-0.0808
12,AGCCGGAG,0.379
13,AACGGAAC,0.348
14,ACGAGATA,-0.184
15,CCATGCGG,-0.0615
16,GCACCCCA,-0.0865
17,CGCATCCG,0.408
18,AGTCGGAC,0.176
19,ATATTCGG,0.399
20,GGTTTTTA,-0.0968
21,ACGATCAT,-0.174
22,GCAGGCCC,-0.0954
23,CCGTCGGA,0.397
24,ATCTCGCA,-0.035
25,CACATCCA,-0.0807

row,Sequence,PBM E-score
1,GTACATCA,-0.00531
2,AGTTTCGC,0.0157
3,AGTTCCTA,0.00074
4,GTCCCGAA,0.406
5,AGCCGATC,0.313
6,GATTATCA,0.0201
7,CAAAATTC,0.165
8,AGGATAAC,-0.159
9,CCACGGAA,0.354
10,CTCGGAAG,0.48
11,AACCCGAT,0.285
12,ACCACATG,-0.182
13,ATACCGAA,0.392
14,AGGGCCCG,0.205
15,AGGATCCT,-0.218
16,ACTTCGCG,0.116
17,CCGACGCG,0.397
18,CGTTGGAG,-0.232
19,ACGCCATA,-0.131
20,CTCACTTC,-0.141
21,GAACCGGC,0.262
22,GATTGCGC,-0.00733
23,GTCCCCGA,0.288
24,ATCCTCGA,-0.25
25,ACCGGACT,0.252

row,Sequence,PBM E-score
1,TCGAAGAA,-0.122
2,CGAACGAG,0.0473
3,GGATCCCA,0.102
4,AGGAACTG,-0.148
5,CAGGATCG,0.0947
6,CTCGGGCA,0.325
7,AAAGACAT,-0.14
8,ACATTGGA,-0.177
9,ACGGAACA,0.326
10,ATCTTCCG,0.436
11,GCTCCCAA,-0.272
12,AGCCCGAC,0.0817
13,ATCGGAAC,0.428
14,CCGAGCGC,0.44
15,AGTTTAGG,-0.238
16,TTCCACAA,0.0123
17,CTGAGATC,-0.0537
18,GCGAGCTA,-0.0842
19,GCGAAATA,0.0947
20,GTATCGGA,0.39
21,GGACCCCA,-0.0727
22,ACTCTCGG,0.416
23,CACCATGG,-0.29
24,GCGACCAA,-0.183
25,TCGGTTAA,0.44

row,Sequence,PBM E-score
1,ACGAGCAC,-0.133
2,GGCAAGTA,0.0793
3,CCCGAGCG,0.43
4,ACCATATA,-0.114
5,GTCGCTCA,-0.129
6,GAGCCGGA,0.348
7,ATACCCAA,-0.0395
8,ACCGAAAC,0.372
9,ACGATCCC,0.192
10,TATAGACA,-0.192
11,ATGTTCGA,-0.112
12,GGGCGGAA,0.308
13,ACATCCGC,0.382
14,ACGAAGTC,-0.264
15,GTCGGCGA,0.126
16,ACGCTCCA,-0.0409
17,CGATTATC,0.15
18,GGCGGATA,0.374
19,ACCGCGTG,0.053
20,GCTCCGGA,0.346
21,AATGAGAA,-0.0737
22,CGCTTCCA,-0.0326
23,CCTTGGAG,-0.196
24,GATCGGGA,0.359
25,CTTTCGTA,-0.177

row,Sequence,PBM E-score
1,GTTCTATA,-0.173
2,TCTGGACA,-0.0785
3,ATAGCCGA,0.442
4,CGGAAAAA,0.446
5,CAACCACC,0.0572
6,CCGAATTC,0.398
7,GTCCTCCA,-0.138
8,AATCCCGA,0.431
9,ACGATACG,-0.314
10,CCTGGTCC,-0.116
11,AAGGGTTC,-0.14
12,ACACCAAT,0.00344
13,AACATCCT,-0.0622
14,CCTTCAAG,-0.097
15,ATCGCATG,-0.117
16,AGGCAGTC,-0.144
17,AACCCGAA,0.387
18,AAGCTGAT,0.104
19,AAATGGGG,-0.344
20,ATTGACCC,0.0534
21,CATCTCGA,-0.252
22,TACCGGAA,0.394
23,GTTCCGGA,0.435
24,AGCCGGCT,0.238
25,AAGCCGAT,0.299

row,Sequence,PBM E-score
1,ACTTCGAG,-0.0152
2,AACTTCGT,-0.177
3,CGCGACTC,-0.0117
4,GTGTGCAA,-0.127
5,CACCCAAA,-0.0471
6,AAGGCTAC,-0.0344
7,AGTCTCGA,-0.0187
8,CCTGTATC,0.011
9,ATTCTCGA,-0.194
10,ACCCGAGA,0.472
11,GATCTTCC,0.285
12,ATCCGAAG,0.48
13,GCCTCGAA,-0.0521
14,CGGTCGGA,0.388
15,AGTATCTC,-0.0258
16,ACAGTGCT,-0.181
17,TAATCGGA,0.324
18,CAGAACGC,-0.126
19,CTACCCAA,-0.209
20,CGGAGGAG,0.209
21,CCGCTCTA,0.0787
22,TCACGGAA,0.389
23,CCTACAAG,-0.104
24,AGTTCCGC,0.324
25,CTTCGGGC,0.291

row,Sequence,PBM E-score
1,GGGTCGGA,0.392
2,ATTTCCGG,0.426
3,AATTCGGG,0.39
4,CACTCGTA,-0.292
5,GGCTCGTA,-0.0188
6,ATATTCGC,-0.034
7,CCGATCCA,0.238
8,AACTAAGT,-0.0531
9,CACGGCTA,0.299
10,CACCGAGC,0.295
11,GATGCGAC,0.0109
12,ATCCCGAT,0.342
13,ATGTGAGA,-0.03
14,ATTTTCGG,0.423
15,GTTATCCA,0.0169
16,TCCGGGAA,0.388
17,ATCTCTAA,0.0304
18,AAGCTAGG,0.0266
19,TCTCCAAA,-0.144
20,CAGCCAAA,-0.0614
21,ATTCCGAC,0.416
22,CTCCGAAC,0.427
23,GCTAAGCA,-0.217
24,ACTCCTCT,-0.061
25,ACGGGAAG,0.232

row,Sequence,PBM E-score
1,CTCCCGAC,0.33
2,GATAAGAC,0.0398
3,AGGGTATC,-0.0302
4,CTCGGATC,0.481
5,CTACAGTA,-0.139
6,CACCTACG,0.0326
7,AAGACTGA,-0.25
8,ACGAGTAC,-0.106
9,ACTAGCAG,-0.298
10,AGGAAAGC,-0.0848
11,CTGAAGTC,0.0307
12,CCGGATCG,0.413
13,GTGAGTTA,-0.211
14,CCTTCCTA,-0.354
15,AACACCCC,0.0426
16,GAAGTAGA,-0.0217
17,ACATTGCT,-0.233
18,TGACTCAA,-0.149
19,CCCTGTGC,-0.0934
20,ATTGGTAA,-0.137
21,AGGTTGCG,-0.269
22,AATGAAAG,-0.0359
23,CGGATAGA,0.454
24,GCGGATAA,0.403
25,CCCGAAGG,0.394

row,Sequence,PBM E-score
1,ACTGACCT,-0.2
2,AGGCAGGA,-0.188
3,TCAGATCA,-0.235
4,GACAGATC,0.0617
5,AGCTCGGA,0.454
6,AAGCCGCA,0.167
7,CACCTGCG,-0.018
8,CAACTACG,-0.0502
9,AGTTTCGA,-0.131
10,ACCCGAAC,0.463
11,GCCACGCC,-0.282
12,AGGCTAAA,-0.163
13,CGGGTTTA,0.389
14,AGCCCGAA,0.264
15,GGGATATA,0.168
16,CGTTCGGC,0.368
17,GAATCCGA,0.4
18,CAGAAGTC,-0.174
19,TCTAAAAA,0.0389
20,AGGAAAGA,-0.174
21,AAGAGGTG,-0.0351
22,CGGATATC,0.426
23,TGTCGTAA,-0.215
24,CTCTCGAA,-0.356
25,CATGCCGA,0.353

row,Sequence,PBM E-score
1,ACATCCGA,0.486
2,ATCTCGCG,-0.0115
3,CTGGACGC,-0.278
4,AGATCGGC,0.189
5,ATCCGAGG,0.481
6,ACTCTGAC,-0.0524
7,CGGTCCCC,0.141
8,TAAGAGAA,-0.344
9,GACGTACC,-0.0237
10,CCCGAGGA,0.388
11,CTCTGCCC,-0.215
12,ATTAACCG,0.413
13,AGACCGTG,-0.0481
14,GCGATTGA,-0.113
15,CCGGATGA,0.366
16,ACAGCATC,-0.102
17,ATAGCCGG,0.353
18,ATGTTCGG,0.392
19,ACACCCGG,0.331
20,AACCATGT,0.0503
21,CACTGTGA,-0.018
22,GAGGAGTA,-0.00803
23,CTCGGTAA,0.431
24,AGAGCTCT,-0.0781
25,CAACTCAA,-0.0984

row,Sequence,PBM E-score
1,TATCCGCA,0.408
2,GGGATCAC,-0.0541
3,CGGAACAG,0.427
4,ACCAGCCA,-0.0271
5,TCACCCGA,0.407
6,CACCTCGC,0.0165
7,ACCCCGTC,0.167
8,ACCGAGGT,0.392
9,ACTGCCGA,0.407
10,AAACCCGC,0.246
11,ATCCGCAT,0.348
12,AGGCAGAC,-0.1
13,GAACGCGA,-0.0119
14,ATCTTCGG,0.423
15,CGCGGAAG,0.357
16,ATTAACCC,0.212
17,CTCCGAGA,0.409
18,GGGGTAAC,-0.122
19,ACTGGGCT,-0.0497
20,AGCGGATG,0.275
21,AGGGAATA,0.0561
22,CGTTCCAA,-0.0817
23,TTCGAGAA,-0.207
24,CGGGCCCG,0.419
25,AATTTCCC,0.142

row,Sequence,PBM E-score
1,GATACCGA,0.291
2,GCCGGAGA,0.192
3,GTGTCGGA,0.395
4,ATACCGAT,0.285
5,AGTCCGGA,0.332
6,AGTCGCAT,-0.137
7,CCGGCACG,0.293
8,TCTCGTAA,0.00218
9,ACGGATTA,0.145
10,ACCGAGTC,0.244
11,AATTGAAG,-0.06
12,GATTCGCA,-0.0177
13,GCGGAACA,0.335
14,TCTCCGAA,0.384
15,CTTCCGTC,0.341
16,CTATCCAC,-0.0315
17,GTCGGGTA,0.445
18,AACGAGGT,-0.293
19,CCGCCGAC,0.217
